About 83,000 compounds went through this panel and 20% of them were active in at least one assay; those are over-represented in the sample as a whole.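 Results are percent growth after 48 hours of single-concentration exposure. 100 means growth as in untreated cells, lower positive values show inhibition; negative values down to -100 show cell death.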 Values without a mark were called inactive. Activity calls are given as the source filed them. Rule for the calls: active = growth percent below 10; inactive = the rest.
Assays:
Test in all cases: NCI-60 one-dose screen, 48 h (100 = growth as untreated, 0 = no growth, -100 = all killed)
Details in all cases: 10 µM unless noted
[1] = system: BT-549 breast
[2] = system: MDA-MB-435 melanoma
[3] = system: SW-620 colon
[4] = system: MCF7 breast
[5] = system: HCT-116 colon
[6] = system: HCC-2998 colon
[7] = system: KM12 colon

| SMILES | growth [1] | growth [2] | growth [3] | growth [4] | growth [5] | growth [6] | growth [7] |
| --- | --- | --- | --- | --- | --- | --- | --- |
| COc1cc(OCc2cccc(-c3ccc(C(O)c4nccs4)cc3)c2C)cc(OC)c1C=O (centres undefined) | 39.6% | 30.8% | 56% | 7.09% (active) | 23.1% | 73.9% | 71% |
| c1ccc2cc(Cn3c(-c4ccc5ccccc5c4)[n+](Cc4ccc5ccccc5c4)c4ccccc43)ccc2c1 | -46.5% (active) | -80.4% (active) | -85% (active) | -70.1% (active) | -61% (active) | -88.7% (active) | -90.6% (active) |
| CCOC(=O)c1sc(NC(=O)CN2CCC(Cc3ccccc3)CC2)nc1C | 104% | 105% | 95.8% | 94.4% | 81.5% | 102% |  |
| CCOC(=O)C1=C(C)N2C(=NC3=C(CCCC/C3=C\c3cc(OC)c(OC)c(OC)c3)C2c2cc(OC)c(OC)c(OC)c2)S1 (centres undefined) | 55.1% | 68.4% | 82.5% | 60.9% | 68% | 85% | 67.5% |
| Cc1ccccc1-n1nnc(C(=O)Nc2nc(-c3ccccc3)c(-c3ccccc3)s2)c1C | 89.7% [50 µM] | 82.7% [50 µM] | 87.3% [50 µM] | 72.2% [50 µM] | 62.6% [50 µM] | 99.1% [50 µM] |  |
| CCOC(=O)n1cc(C2=C(c3cn(C)c4ccccc34)COC2=O)c2ccccc21 | 26.8% | -22.2% (active) | 20.9% | 10.2% | 10.6% | 16.5% |  |
| O=C(O)C[C@H](O)C[C@H](O)/C=C/c1c(C2CC2)nc2ccccc2c1-c1ccc(F)cc1 | 75.1% | 93.9% | 83.3% | 96.3% | 63.3% | 99% |  |
| COc1ccc(NS(=O)(=O)c2ccc(-c3cnc(C4CC4)o3)cc2)cc1 | 58.6% | 1.55% (active) | 20.1% | 29.4% | 38.8% | 85.9% | 40.2% |
| O=C(Nc1ccc(F)cc1)c1ccc(C(=O)Nc2ccc(F)cc2)cc1 | 112% | 101% | 109% | 95.9% | 96.2% | 111% |  |
| COC(=O)c1ccc(C(=O)Nc2ccccc2N)cc1 | 60% | 77.7% | 72.3% | 69.2% | 75.4% | 85.8% | 86.3% |
| COc1ccc(/C=N/OCC(O)CN2CCC(O)CC2)cc1OC1CCCC1 (centres undefined) | 88.7% | 102% | 104% | 94.7% | 89.6% | 101% |  |
| COc1ccc(/C=N/NC(=O)c2cnn(CC(O)Cc3ccccc3)c2N)cc1OC1CCCC1 (centres undefined) | 75.7% | 100% | 98.9% | 83.7% | 90.4% | 116% | 35.2% |
| O=C1c2cc(S(=O)(=O)O)ccc2C(=O)c2c1cccc2[N+](=O)[O-] | 98.3% | 105% | 110% | 101% | 106% | 110% | 104% |
| O=c1[nH]c(=S)c2c(n1CCCO)CCC2 | 107% | 97% | 103% | 96.5% | 99.1% | 108% |  |
| CCN1CCN(c2nc3ccccc3c3c(=O)c4cc(F)ccc4sc23)CC1 | 85.7% | 10.2% | 37.2% | 65.1% | 54.8% | 64.9% |  |
| O=C(Nc1ccc(Cl)c(Cl)c1)OCn1ncc2ccc([N+](=O)[O-])cc21 | 78.5% | 94.3% | 106% | 85.9% | 80.7% | 93.8% | 86.2% |
| Cc1ccc(C(=O)Nc2ccccc2N)cc1 | 61.5% | 68.3% | 60% | 74.8% | 62.9% | 77.1% | 87.4% |
| Cc1nc2ccc(Cl)cc2n1C | 103% | 109% | 108% | 102% | 109% | 111% | 104% |
| COc1ccc(/C=N/NC(=O)c2cnn3c2NC(c2ccccc2)C3)cc1OC1CCCC1 (centres undefined) | 93.3% | 61.7% | 97.5% | 86.2% | 82% | 110% | 81.3% |
| COc1cc(-c2nc(SC(C)C)nc(Nc3ccccc3C)c2C#N)cc(OC)c1OC | 109% | 106% | 104% | 101% | 114% | 106% | 104% |
| CCCCC1COc2cccc3c(SCC(=O)N(C)c4cccc5ccccc45)cc[n+]1c23 (centres undefined) | 102% | 103% | 105% | 91.7% | 82.5% | 90.3% | 112% |
| CCN1C(=O)C2(Nc3ccccc3S2)c2cc(C)ccc21 (centres undefined) | 110% | 102% | 96.5% | 101% | 96.7% | 105% | 107% |
| COC(=O)/C=C1/CCC2C3CCC4=CC(=O)C(Br)CC4(C)C3C(=O)CC12C (centres undefined) | 95.9% | 76.3% | 69.2% | 42.3% | 47.9% | 62.1% | 81.1% |

| SMILES | growth [1] | growth [2] | growth [3] | growth [4] | growth [5] | growth [6] | growth [7] |
| --- | --- | --- | --- | --- | --- | --- | --- |
| Cc1ccccc1-c1cc(-c2ccc(Br)s2)[nH]c(=O)c1C#N | 105% | 103% | 108% | 92.3% | 93.3% | 104% | 105% |
| NC(=O)c1cccc(-n2ccc3cc(NC(=O)Nc4ccc(Cl)c(Cl)c4)ccc32)n1 | 65.8% | 61% | 94.2% | 57.7% | 71.9% | 97.7% | 55.5% |
| CCN1CCN(c2ccc(Nc3ncc4ccc5ncn(C(C)C)c5c4n3)nc2)CC1 | -24.7% (active) | 0.992% (active) | -7.47% (active) | -1.88% (active) | 8.77% (active) | -4.57% (active) | -16.9% (active) |
| Cc1nc2cc(Nc3nc(NCCO)nc(Nc4ccc(F)cc4)n3)ccc2n1Cc1ccccc1 | 101% | 91.6% | 109% | 91.3% | 76.5% | 106% | 80.3% |
| COc1cc2cc(Oc3ccc(NC(=O)Nc4ccc(Cl)c(C(F)(F)F)c4)cc3)c(C)nc2cc1OCCN1CCCCC1 | 71.7% | -95.9% (active) | -89.4% (active) | -85.9% (active) | -46.3% (active) | -38.6% (active) | -79.6% (active) |
| Nc1cccc2c(=S)c3ccccc3[nH]c12 | 102% | 106% | 92.6% | 85.6% | 93.4% | 106% | 102% |
| COc1ccc(/C=C/C(=O)N2CCC(O)CC2)cc1OC1CCCC1 | 117% | 103% | 106% | 95.4% | 106% | 111% | 105% |
| CCCCC(O)Cn1ncc(C(=O)OCC)c1NC(=O)NCc1ccccc1C(F)(F)F (centres undefined) | 92% | 99.5% | 104% | 94.1% | 89.6% | 108% | 101% |
| COc1ccc(C2=NOC(CC(=O)N(CCO)CCO)C2)cc1OC1CCCC1 (centres undefined) | 95.5% | 104% | 97.7% | 95.2% | 79.6% | 103% | 103% |
| O=c1[nH]c(=O)n(Cc2ccc(F)cc2)cc1F | 102% [50 µM] | 104% [50 µM] | 105% [50 µM] | 96.3% [50 µM] | 112% [50 µM] | 112% [50 µM] | 106% [50 µM] |
| Cc1ccccc1-n1nnc(C(=O)Nc2ccc(-c3ccccc3)cn2)c1C | 50.7% [50 µM] | 23.8% [50 µM] | 69.3% [50 µM] | 24.3% [50 µM] | 31.3% [50 µM] | 73.9% [50 µM] | 53% [50 µM] |
| CC(C)(C)[Si](C)(C)OC1[C@@H](CNC(=O)NC(=O)CCl)O[C@@H](n2cnc3c(N)ncnc32)[C@H]1O[Si](C)(C)C(C)(C)C (some centres undefined) | -70.6% (active) | -90% (active) | -82% (active) | -75.5% (active) | -87.7% (active) | -69.5% (active) | -82.4% (active) |
| COc1ccc(/C=C(\C#N)c2cc3ccccc3n2C)cc1 | 51.2% | -49.1% (active) | 20% | 15.4% | 18.2% | 24.8% | 16.8% |
| CCOC(=O)c1cnn(CC(O)c2ccc(F)cc2)c1NC(=O)Nc1ccccc1F (centres undefined) | 80.1% | 102% | 101% | 93.1% | 89.4% | 115% | 94.3% |
| Cn1c2ccc(Cl)cc2c2nn(C(=O)c3ccccc3)c(=O)nc21 | 122% | 111% | 99.3% | 94.7% | 104% | 111% | 106% |
| Cn1c2c(cc(S(=O)(=O)c3ccccc3)c1=O)CCc1c-2cnn1-c1ccccc1Cl | 101% | 100% | 116% | 96.2% | 109% | 118% | 112% |
| COc1c(Cl)ccc2c(-c3nc4cc(Cl)c(F)cc4s3)cc(=O)oc12 | 107% | 102% | 90.9% | 96.2% | 88.4% | 108% | 79.4% |
| CCCCCCCCCCCCCCCC[N+]1(C)CCOCC1 | 15.1% | 26.9% | 6.63% (active) | 61.6% | 18.2% | 13.9% | -94.4% (active) |
| N#C/C(=C\c1ccc[nH]1)c1cc2ccccc2[nH]1 | 66.9% | 83.2% | 96.3% | 9.04% (active) | 63.4% | 63.8% | 30.7% |
| COc1cc(-c2nc(SC(C)C)nc(Nc3cccc(C)c3)c2C#N)cc(OC)c1OC | 107% | 107% | 109% | 98.1% | 115% | 116% | 110% |
| CCOC(=O)c1c(Cl)c2c(n1Cc1cc(OC)cc(OC)c1)-c1oncc1CCC2 | 69.9% | -53% (active) | 16.8% | 10.7% | 23.9% | 55% | 29.6% |
| CCCCCCCC/C=C\CCCCCCCCOc1cccc(CC(=O)NCC[N+]2(C)CCOCC2)c1 | 98.8% | 94% | 89.1% | 83.8% | 78.5% | 80.6% | 64.1% |
| CCCCOC(=O)C1OC(Oc2ccc3c(C)cc(=O)oc3c2)[C@@H](OC(C)=O)C(OC(C)=O)C1OC(C)=O (some centres undefined) | 103% | 101% | 102% | 91.5% | 88.1% | 109% | 99.4% |

— PubChem BioAssay (NCI)
